High-throughput results as filed in PubChem.
IL1B secr inh: blocks inflammasome-driven IL-1 beta release | THP-1 LPS/ATP IL-1B secretion, AlphaLISA, 16 h; active compounds read low | activity change, % at 57.5 µM | AID 743279 | hit rate 4.7% among 360,000; in the data active = activity change below about -50%; inconclusive = mostly about -30% to -49%; note: % is set by controls: 0 for no effect and ±100 for the full control effect
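THP-1 cells pretreated 1 hr with compounds (up to 57.5 uM final), then stimulated with LPS (250 ng/mL final) plus ATP (1.25 mM final); secreted IL-1B measured by AlphaLISA after 16 hr, decreased signal indicating inhibition.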
DT40 TDP1 CPT: growth inhibition of DT40 Tdp1-/-;hTDP1 cells with camptothecin (screen for TDP1 inhibitors); hit rate 12% among 420,000; chicken DT40 Tdp1-/-;hTDP1 cells + 20 nM CPT, ATP luminescence, 48 h; Potency, µM (series often up to 46.2 µM), without a hit: top-dose activity change, negative = growth inhibition, hits mostly inhibitors; note: potency is the fitted concentration of half-maximal effect; % is set by controls: 0 for no effect and ±100 for the full control effect; nearly all actives have a fitted effect of over 55% in size
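Chicken DT40 Tdp1-/- cells complemented with human TDP1, 400 cells/well, exposed to compounds plus 20 nM camptothecin for at least 48 h at 37 C; viability read as ATP content by CellTiter-Glo luminescence.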
TGFb inhibitor: inhibitors of TGF-b signaling; Potency, µM (series often up to 46.1 µM), without a hit: at the top dose activity, negative = inhibition, hits mostly inhibitors; HepG2 CAGA-GFP TGF-b/SMAD3 reporter, GFP fluorescence, 18 h; TGF-beta stimulated, 500 pg/mL final; hit rate 1.2% among 410,000; note: potency is the fitted concentration of half-maximal effect; % is set by controls: 0 for no effect and ±100 for the full control effect; nearly all actives have a fitted effect of over 65% in size
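Per well, imaged GFP fluorescence of HEPG2 CAGA-GFP cells gives the signal; cells get compound, then TGF-beta (500 pg/mL final), 18 h at 37 degrees C; %Activity versus -TGF-beta and +DMSO controls.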
TDP1 block: inhibitors of human tyrosyl-DNA phosphodiesterase TDP1 | Q9NUW8 | recombinant TDP1, AlphaScreen DNA substrate cleavage | Potency, µM (titrated, usually from 130 µM), for the others: at the highest dose activity change, negative = inhibition, most hits filed as inhibitors | hit rate 0.28% among 350,000; note: potency is the fitted concentration of half-maximal effect; % is set by controls: 0 for no effect and ±100 for the full control effect; nearly all actives have a fitted effect of over 40% in size
Target sequence (Q9NUW8 whole entry, looked up): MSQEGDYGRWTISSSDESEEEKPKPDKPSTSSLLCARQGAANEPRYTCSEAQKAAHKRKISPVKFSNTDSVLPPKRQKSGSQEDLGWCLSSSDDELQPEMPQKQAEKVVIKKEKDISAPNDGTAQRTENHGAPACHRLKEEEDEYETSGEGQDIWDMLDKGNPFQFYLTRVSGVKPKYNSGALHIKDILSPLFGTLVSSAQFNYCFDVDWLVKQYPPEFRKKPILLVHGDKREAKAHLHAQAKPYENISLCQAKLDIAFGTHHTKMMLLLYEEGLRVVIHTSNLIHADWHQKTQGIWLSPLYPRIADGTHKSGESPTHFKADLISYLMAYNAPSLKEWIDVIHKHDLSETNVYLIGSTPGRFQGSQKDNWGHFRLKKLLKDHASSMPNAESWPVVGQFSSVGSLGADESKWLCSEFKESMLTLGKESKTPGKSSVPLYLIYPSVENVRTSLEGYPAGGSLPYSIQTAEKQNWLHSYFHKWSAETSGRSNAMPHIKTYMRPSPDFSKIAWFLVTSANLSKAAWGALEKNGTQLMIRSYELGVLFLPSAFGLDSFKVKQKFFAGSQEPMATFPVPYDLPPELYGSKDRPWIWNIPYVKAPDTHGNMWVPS
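Steps: enzyme plus compound, 15 min RT; add biotin/phosphotyrosine-FITC oligonucleotide (15 nM final), react 5 min; add donor/acceptor beads (10 ug/ml final), 10 min; read AlphaScreen. Tdp1 at 1 nM final.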
HepG2 viability: counter-screen for TGF-b inhibitors: cytotoxicity in HepG2 cells; AID 588856; hit rate 0.76% among 410,000; Potency, µM (series often up to 46.1 µM), for inactives: top-dose activity change, negative = cytotoxicity, most hits filed as cytotoxic; HepG2 CAGA-GFP viability, ATP luminescence, 18 h; note: potency is the fitted concentration of half-maximal effect
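HepG2 CAGA-GFP cells (1000/well, DMEM with 1% FBS) received compound, then TGF-beta at 500 pg/mL final, and were incubated 18 hours at 37 degrees C. Viability was read by CellTiter-Glo luminescence. Media-only wells were set as complete cell-killing and DMSO as no toxicity.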
TDP1 cell noCPT: qHTS for Inhibitors of human tyrosyl-DNA phosphodiesterase 1 (TDP1): qHTS in cells in absence of CPT | hit rate 15% among 420,000 | Potency, µM (top dose mostly 46.2 µM), for the others: at the top dose activity change, negative = growth inhibition, hits mostly inhibitors | DT40 Tdp1-/- hTDP1 cells, no CPT, ATP luminescence, 48 h; note: potency is the fitted concentration of half-maximal effect; % is set by controls: 0 for no effect and ±100 for the full control effect; nearly all actives have a fitted effect of over 55% in size
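Growth kinetics read by CellTiter-Glo luminescence after ≥48 hr at 37 °C. Cells: DT40 Tdp1-/- stably carrying human TDP1, 400 per well, compound exposure in the absence of CPT (DMSO vehicle).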
Numbers without * were called inactive; ? = inconclusive; / = no result given; [ ] = another dose, or the depositor's remark. Only some compounds are listed: those with a hit (about 19% of all), similar ones and a draw of the others. Unless noted, calls come from the whole dose curve; as a rule, active = well fitted curve in the direction sought with a large enough effect; inconclusive = small, poorly fitted or top-dose-only effect, or another doubt; inactive = no such curve, though single readings can be large; an effect the other way counts as inactive or inconclusive.

SMILES | IL1B secr inh | DT40 TDP1 CPT | TGFb inhibitor | TDP1 block | HepG2 viability | TDP1 cell noCPT
Cc1onc(-c2ccccc2Cl)c1C(=O)NCC(=O)O | 44.5 | -10.5% | -4.1% | 2.1% | 0.7% | 10.6%
O=C(Nc1cc(-c2ccccc2)nn1-c1ccccc1)c1ccccc1F | -29.1 | ? | -3.8% | / | -5.7% | ?
CCCCCn1c(=N)c(S(=O)(=O)c2ccccc2)cc2c(=O)n3cccc(C)c3nc21 | / | / | -0.5% | / | -6.2% | /
CCc1ccc(NC(=O)Cn2nc(SC)c(S(=O)(=O)c3ccc(OC)cc3)c2N)cc1 | / | -11.8% | -24.5% | 5.3% | -8.8% | -19.7%
COCCNC(=O)C1CCN(C(=O)c2cc3sccc3n2Cc2ccc(Cl)cc2)CC1 | / | 5.17µM* | -18.5% | 0.0% | -32.9% | 2.59µM*
CCOC(=O)c1cn(CC#N)c2cc(F)c(F)cc2c1=O | 0.0 | 4.4% | 4.7% | -3.7% | -42.3% | -10.3%
CC(C)CC(=O)Nc1nnc(S(=O)(=O)N(C)Cc2ccc(Cl)cc2)s1 | / | -8.1% | -4.8% | -8.5% | 4.4% | -19.9%
OCc1cn(-c2ccccc2)nc1-c1ccc(Br)cc1 | -8.1 | -1.8% | ? | / | -54.6% | -1.2%
CCOc1ccc(Cn2nnc(C(=O)Nc3cccc(SC)c3)c2N)cc1 | / | -28.7% | -17.6% | 2.3% | -37.2% | ?
Cc1ccc(SCC(=O)NCc2ccc(F)cc2)cc1 | 20.3 | 4.2% | 6.0% | -0.6% | 2.8% | -3.6%
CCc1ccc2nc3nc(C)cc(C)c3c(N)c2c1 | -103.8* | ? | 12.6µM* | -2.9% | -42.5% | 11.2µM*
COc1ccc(CNC(=O)COC(=O)c2c(NC(C)=O)sc(C)c2C)cc1OC | ? | ? | -7.2% | / | 18.8% | 23.1µM*
COC(=O)c1cnc(NCc2ccc(F)cc2)c2ccccc12 | / | -29.0% | ? | 2.7% | -14.4% | ?
C=CCSc1nc(-c2ccc(OC)cc2)c(C#N)c(=O)n1CC=C | -101.8* | 16.4µM* | ? | -6.2% | 4.0% | 25.9µM*
CCCC(=O)OCCNc1cc(SCCC(=O)OC)c2nonc2c1[N+](=O)[O-] | -86.2* | 16.4µM* | ? | -4.2% | -61.0% | ?
Cc1cc(C)cc(NC(=O)C(c2ccccc2)N2CCCC2)c1 (stereo not given) | ? | 3.66µM* | -16.5% | 4.5% | -28.3% | 2.91µM*
COC(=O)c1c[nH]c2c1-c1cc(C(=O)OCc3ccccc3)n(S(=O)(=O)c3ccc(C)cc3)c1C(=O)C2=O | -17.3 | 0.581µM* | 0.447µM* | / | 0.562µM* | 0.581µM*
Cc1ccccc1-c1nnc(C2CCN(S(=O)(=O)c3ccc(Cl)cc3)CC2)o1 | / | 5.8µM* | -14.8% | -1.3% | -40.0% | 3.66µM*
O=C(c1ccncc1)N1CCC2(CC1)CN(Cc1cc(C(F)(F)F)cc(C(F)(F)F)c1)C2 | / | ? | / | / | / | -7.3%
Nc1nc(N)c2ncc(C(=O)CCc3ccccc3)nc2n1 | 18.8 | 13µM* | 15.9% | -1.2% | 0.3% | ?
Cc1ccc(C(=O)Nc2ccc3c(c2)N(C)C(=O)c2ccccc2S3)cc1F | / | 1.03µM* | ? | 4.4% | -23.5% | 0.82µM*
O=C1CCCN1CCC1CCCCN1Cc1nc(-c2cnccn2)no1 (stereo not given) | 9.9 | -7.2% | 12.8% | / | 13.6% | 1.2%
COc1cc(Cl)c(C)cc1NC(=O)C1CCN(c2nc3ccccc3n3cccc23)CC1 | / | ? | / | 3.9% | -28.8% | 16.4µM*
CC1=C(c2ccccc2)C(O)(c2ccccc2)C(C)C1=O (stereo not given) | 57.5 | 16.4µM* | -17.9% | / | -16.5% | 16.4µM*
CN(C)c1ccc(CN(C(=O)c2ccc(Cl)c([N+](=O)[O-])c2)C2CCS(=O)(=O)C2)cc1 (stereo not given) | -75.1* | ? | -10.5% | / | 1.1% | ?
SMILES | IL1B secr inh | DT40 TDP1 CPT | TGFb inhibitor | TDP1 block | HepG2 viability | TDP1 cell noCPT
COc1ccc2c(-c3ccc(OCCN4CCCCC4)cc3)c(-c3ccccc3OC)sc2c1 | -20.3 | -104.3% | ? | 6.0%[56.1 µM] | 12.6µM* | 14.6µM*
CN(C(=O)c1ccc(NC(=O)Cc2ccc(NC(=O)C3CCN(C(=O)CCc4ccccc4)CC3)cc2)cc1)C1CCCC1 | 19.3 | 23.1µM* | -3.4% | / | 1.1% | 20.6µM*
O=C(NCc1ccccc1)C(c1ccc(C(F)(F)F)cc1)n1c(=O)c(-c2ccco2)nc2ccccc21 (stereo not given) | 0.0 | ? | / | / | / | 20.6µM*
CSc1ccc(NC(=O)N2CCC(C(=O)c3ccc(F)cc3)CC2)cc1 | -68.7* | ? | -23.3% | 8.7% | -21.0% | ?
O=C(CCc1nc(-c2ccccc2Cl)no1)NC1CCCC1 | 1.0 | 0.4% | -0.7% | 4.4% | -7.5% | ?
O=[N+]([O-])c1ccc(N/N=C\c2cccnc2)nc1 | 23.2 | -0.3% | -4.8% | 1.2% | -11.6% | -15.3%
Cn1nc(-c2ccccc2F)c2cc(C(=O)Nc3ccc4c(c3)OCCO4)sc21 | -64.7* | ? | -9.9% | 8.0% | -6.0% | 20.6µM*
O=[N+]([O-])c1ccccc1S(=O)(=O)Nc1cccc(S(=O)(=O)N2CCCC2)c1 | 43.6 | -5.4% | -2.5% | 3.5% | 9.1% | -2.6%
CCOc1cc(-c2cc(-c3ccc(C)cc3)nc(N)c2C#N)ccc1O | 18.4 | ? | ? | 4.5% | -89.8% | 20.6µM*
CC(Oc1cccc(Br)c1)C(=O)NNC(=O)c1ccccn1 (stereo not given) | 92.8 | 2.91µM* | ? | 1.4% | -33.4% | 2.31µM*
Cc1cccc(C(=O)Nc2ccc(N3CCC(N4CCCCC4)CC3)c(C(=O)O)c2)c1 | / | 0.2% | -0.2% | / | -0.2% | -2.0%
CCOc1ccc(-c2cc(CCCC(=O)NCc3ccco3)no2)cc1 | 17.7 | ? | -14.9% | 0.0% | -23.4% | 20.6µM*
COc1ccc(Cn2c(=O)[nH]c3cc(C(=O)N4CCN(c5cc(C)ccc5C)CC4)ccc3c2=O)cc1 | / | ? | ? | 8.8% | -16.1% | ?
CCn1c(Cc2ccc(OC)cc2)nnc1SCC(=O)N1CCN(c2ccccc2)CC1 | 5.1 | ? | -1.3% | -3.9% | -23.8% | ?
COc1cccc(OC)c1C1=Nn2c(nnc2-c2ccccc2O)SC1 | / | / | / | 6.8% | / | /
O=C(NC1CCCC1)c1cn(C2CCCN(Cc3ccc4c(c3)OCCO4)C2)nn1 (stereo not given) | / | ? | / | / | / | 0.3%
CCOc1ccccc1OCC(=O)NC1CCCCC1 | 22.0 | 0.4% | -17.4% | 2.8% | -1.6% | -9.9%
